Bioassay records as filed in PubChem.
Rows were chosen to be rich in hits. Some 6.8% of all compounds tested hit in one or more screens of this group.
Cy5 interf NS3h = enhances or quenches Cy5 fluorescence in NS3h assay. Cy5-dT15 DNA with NS3h, fluorescence interference; actives lie on both sides; signal over control mean, under 1 quenches. fluorescence interference ratio at 100 µM. 16,000 compounds, 6% hits. AID 720488;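 active = compound fluorescence over control fluorescence at most 0.8, a quencher, or at least a set upper limit, an enhancer; inactive = ratio between 0.8 and the set upper limit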
NS3h inh CB = blocks HCV NS3 helicase binding to DNA; NS3h Cy5-dT15 DNA binding, fluorescence polarization; inhibition, % at 100 µM; 16,000 compounds, 1.6% hits;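 active = inhibition above the average over every tested compound plus 3 SD, cut at about 40% in these data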
NS3h confirm = confirmation of hepatitis C virus NS3 helicase inhibitors; shares compounds with NS3h inh CB; NS3h binding to Cy5-dT15 DNA, fluorescence polarization; inhibition, % at 100 µM; 240 compounds, 20% hits; AID 720485;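 active = percent inhibition of 50% or more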
SSB FP counter = counter-screen for HCV NS3 helicase inhibitors: E. coli SSB binding | shares compounds with NS3h inh CB | E. coli SSB binding Cy5-dT15, fluorescence polarization | inhibition, % at 100 µM | 240 compounds, 40% hits | AID 720486;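 active = inhibition of at least 50%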;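 note: displacers lower Cy5 polarization so higher inhibition means more SSB displaced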
Target sequence (P0AGE0 whole entry, looked up): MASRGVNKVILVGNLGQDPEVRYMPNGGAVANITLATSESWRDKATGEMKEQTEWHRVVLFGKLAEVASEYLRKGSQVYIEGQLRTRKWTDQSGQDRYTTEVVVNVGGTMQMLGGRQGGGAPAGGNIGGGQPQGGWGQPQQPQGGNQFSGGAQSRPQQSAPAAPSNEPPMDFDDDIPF
Cy5 SSB fluor CB = enhances or quenches Cy5-DNA fluorescence with E. coli SSB; shares compounds with NS3h inh CB; Cy5-dT15/E. coli SSB fluorescence interference; actives lie on both sides; fluorescence interference ratio at 100 µM; 240 compounds, 8% hits; AID 720487;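 active = fluorescence interference ratio at or above 1.2, signal boosting, or at or below 0.8, signal quenching; inactive = ratio between 0.8 and 1.2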
Cy5 fluor confirm = Cy5 fluorescence interference, confirmation counter-screen; shares compounds with NS3h inh CB; Cy5-dT15 DNA/NS3h fluorescence interference counterscreen; fluorescence interference ratio at 100 µM, hits read low; 240 compounds, 44% hits;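 active = fluorescence interference ratio at or below 0.8 quencher or at or above a set limitenhancer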
Large screens that a line does not name were inactive (follow-up assays come after a bar, where shown).

O=C(c1cc(N2CCCCC2)c(F)cc1[N+](=O)[O-])N1CCCCC1	none
Cc1ccccc1CN1CCN(S(C)(=O)=O)CC1	none
CCOC(=O)Cc1cc(-c2ccccc2)nc2ccc3ccccc3c12	none
CS(=O)(=O)N1CCN(Cc2ccccc2Cl)CC1	Cy5 interf NS3h 0.606
O=C1NC(=S)N(c2ccccc2)C(=O)/C1=C/c1ccc(-c2ccc(Cl)c(C(=O)O)c2)o1	NS3h inh CB 92.8 | NS3h confirm inactive | SSB FP counter 90.3 | Cy5 SSB fluor CB inactive | Cy5 fluor confirm 0.784
Cc1c(Br)c(C(F)(F)F)nn1CC(=O)Nc1cc(C(F)(F)F)ccc1Cl	none
COc1ccc(N2C(=O)c3ccc4c5c(ccc(c35)C2=O)CC4)c(OC)c1	none
CN(C1=NC(=O)S/C1=C\c1ccc([N+](=O)[O-])cc1)c1ccc(O)cc1	none
COc1cc(NC(=O)c2nn3c(c2Br)NC(c2cccs2)CC3C(F)(F)F)c(OC)cc1Cl (centres undefined)	none
COc1ccccc1NC1=C(Cl)C(=O)N(c2ccc(C)cc2C)C1=O	none
O=c1oc(-c2cccc(F)c2)nc2cc(Cc3ccc4c(=O)oc(-c5cccc(F)c5)nc4c3)ccc12	none
CCOC(=O)c1c(N2CCOCC2)nc2ccc([N+](=O)[O-])cc2c1-c1ccccc1	none
CCN(CC)CCN1C(=O)c2ccccc2NC1c1cccc(F)c1 (centres undefined)	NS3h inh CB 41 | NS3h confirm inactive | SSB FP counter inactive | Cy5 SSB fluor CB inactive | Cy5 fluor confirm inactive
COc1cc([N+](=O)[O-])ccc1-c1ccc(/C=C2\C(=O)NC(=S)N(c3ccc(Cl)cc3)C2=O)o1	none
O=C(O)C1Nc2c(Cl)cc(Cl)cc2C2C=CCC12 (centres undefined)	NS3h inh CB 97 | NS3h confirm 57 | SSB FP counter 104 | Cy5 SSB fluor CB inactive | Cy5 fluor confirm 0.75
Cc1ccccc1-c1cc2nc(C)c(Cl)c(=O)n2[nH]1	none
Cc1nnc2nc(-c3cccc(Cl)c3Cl)[nH]n12	none
Nc1c(Cl)cc(N2C(=O)C=CC2=O)cc1Cl	NS3h inh CB 54 | NS3h confirm 62 | SSB FP counter inactive | Cy5 SSB fluor CB inactive | Cy5 fluor confirm inactive
CCc1cccc(NC2(c3ccccc3)C(=O)c3ccccc3C2=O)c1	Cy5 interf NS3h 0.761, NS3h inh CB 68.9 | NS3h confirm inactive | SSB FP counter inactive | Cy5 SSB fluor CB inactive | Cy5 fluor confirm inactive
CC(C)C(=O)Nc1ccc2oc(-c3cc(I)ccc3Cl)nc2c1	none
CCOc1cc(/C=C2/SC(=O)NC2=O)ccc1OCc1ccc(Cl)cc1	none
O=C(Oc1ccccc1C(=S)N1CCOCC1)c1ccc([N+](=O)[O-])cc1	none
Clc1ccc(-c2csc(Nc3ncccn3)n2)cc1Cl	none
Cc1ccc(N=C2NC(=O)/C(=C/c3ccc(O)cc3)S2)cc1C	none
CN(C)c1ccc(C(=O)Nc2ccc(S(N)(=O)=O)cc2)cc1	NS3h inh CB 78 | NS3h confirm 57 | SSB FP counter inactive | Cy5 SSB fluor CB inactive | Cy5 fluor confirm 0.78
COc1cccc(NC(=O)/C(=C/c2ccc(C)o2)NC(=O)c2ccccc2)c1	Cy5 interf NS3h 0.71
Cc1ccc(C(O)=C2C(=O)C(=O)N(CCCn3ccnc3)C2c2ccccc2F)cc1 (centres undefined)	none
O=C1C(=C/C(Br)=C/c2ccccc2)SC(=S)N1Cc1ccccc1	none
COC(=O)c1ccc(C(=O)OC)c(NC(=O)COc2ccc(Cl)cc2C)c1	none
O=C(OCc1ccccc1)Sc1nnc(-c2ccc(Br)cc2)o1	Cy5 interf NS3h 0.78
CCO/C(C)=C1\C(=O)N(c2nc3ccccc3s2)N=C1C(F)(F)F	none
O=C(N/C(=C/c1cccs1)c1nc2ccccc2[nH]1)c1ccccc1	none | NS3h confirm inactive | SSB FP counter inactive | Cy5 SSB fluor CB inactive | Cy5 fluor confirm 0.772
Cc1ccc(OCCOc2cccc(/C=C3/SC(=S)N(C)C3=O)c2)cc1C	none
COc1c(Cl)cc(C(=O)Nc2ccc(N3CCOCC3)cc2)cc1Cl	none
Cc1ccc(COc2ccccc2C=C2C(=O)NC(=S)NC2=O)cc1	none
CCOc1ccc(-c2cc(C)n3nc(C(=O)Nc4ccc(C(C)=O)cc4)cc3n2)cc1	Cy5 interf NS3h 0.666
O=C(Nc1ccc(NC(=O)c2ccc3ccccc3c2)cc1)c1ccccc1	none
COc1cc(OC)c(OC)cc1/C=C1/C(=O)NC(=O)N(c2ccccc2)C1=O	Cy5 interf NS3h 1.21, NS3h inh CB 43.5 | NS3h confirm inactive | SSB FP counter inactive | Cy5 SSB fluor CB inactive | Cy5 fluor confirm inactive
CC(=O)Oc1ccc(-c2cccc(C(=O)NC(CO)C(O)c3ccc([N+](=O)[O-])cc3)c2)cc1 (centres undefined)	none
Cc1[nH]c2ccccc2c1C(=O)NS(=O)(=O)c1ccccc1Cl	none
CCOC(=O)c1ccc(N2NC(=O)/C(=C/c3cc(OC)c(O)c(OC)c3)C2=O)cc1	none
COc1ccc(C(=O)Nc2c(C)cc(C)cc2C)cc1[N+](=O)[O-]	none
O=C1NC(=S)N(c2ccccc2)C(=O)/C1=C/c1ccc(-c2cccc(C(=O)O)c2)o1	NS3h inh CB 82.6 | NS3h confirm inactive | SSB FP counter 81.8 | Cy5 SSB fluor CB inactive | Cy5 fluor confirm 0.794
COc1ccc(NC(=O)C2CC(=O)N(c3ccc(F)cc3)C2)c(OC)c1 (centres undefined)	none
C=CCOc1ccc(Cl)cc1/C=C1/SC(=S)N(Cc2ccccc2)C1=O	none
CC(=O)Oc1cccc(N2C(=O)c3ccc(C(=O)c4ccc5c(c4)C(=O)N(c4cccc(OC(C)=O)c4)C5=O)cc3C2=O)c1	NS3h inh CB 40.7 | NS3h confirm inactive | SSB FP counter inactive | Cy5 SSB fluor CB inactive | Cy5 fluor confirm inactive
CCOc1ccc(N2C(=O)C=CC2=O)c([N+](=O)[O-])c1	NS3h inh CB 64 | NS3h confirm inactive | SSB FP counter inactive | Cy5 SSB fluor CB inactive | Cy5 fluor confirm inactive
COc1ccc(C(=O)N2CCN(S(C)(=O)=O)CC2)cc1	none
Cc1ccc(N2C(=O)NC(=O)/C(=C\c3ccsc3)C2=O)cc1	Cy5 interf NS3h 1.23, NS3h inh CB 55.4 | NS3h confirm inactive | SSB FP counter inactive | Cy5 SSB fluor CB inactive | Cy5 fluor confirm 0.736
COc1ccc(/C=C/C(=O)c2ccc(S(=O)(=O)NCc3cccnc3)cc2)cc1	none
